{"source": "PubChem BioAssay AID368", "about": "(University of Pittsburgh Molecular Library Screening Center, 2006)", "note": "In all, about 65,000 compounds went through this assay and about 85 (0.1%) were called active. This is one part of a sample in which actives are shown more often than they occur. Unmarked numbers belong to inactive results. Cut-off read from the data, not from the text of the source: active = inhibition above about 50%; inactive = the rest."}
{"molecular_target": "M-phase inducer phosphatase 2 (Homo sapiens) (UniProt P30305)", "sequence (P30305 whole entry, looked up, the tested form may be a part)": "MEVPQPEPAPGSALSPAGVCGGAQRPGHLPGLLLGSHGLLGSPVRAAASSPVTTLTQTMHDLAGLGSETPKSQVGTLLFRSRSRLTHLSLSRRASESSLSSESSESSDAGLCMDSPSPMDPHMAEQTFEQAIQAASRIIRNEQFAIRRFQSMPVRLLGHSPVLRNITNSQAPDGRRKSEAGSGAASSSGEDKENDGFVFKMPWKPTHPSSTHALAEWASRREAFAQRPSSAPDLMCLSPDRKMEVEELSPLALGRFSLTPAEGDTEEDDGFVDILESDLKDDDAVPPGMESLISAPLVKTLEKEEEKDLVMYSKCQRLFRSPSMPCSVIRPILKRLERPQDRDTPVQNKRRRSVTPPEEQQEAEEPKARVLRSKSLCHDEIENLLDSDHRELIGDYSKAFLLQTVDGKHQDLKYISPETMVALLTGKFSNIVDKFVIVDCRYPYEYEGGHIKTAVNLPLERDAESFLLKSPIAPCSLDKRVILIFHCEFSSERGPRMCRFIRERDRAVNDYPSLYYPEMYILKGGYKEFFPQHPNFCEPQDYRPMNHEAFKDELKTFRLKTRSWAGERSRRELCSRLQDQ", "assay": "human Cdc25B tyrosine phosphatase blockers – biochemical, OMFP fluorescence, catalytic domain, primary screen (AID 368)", "details": "recombinant Cdc25B, OMFP fluorescence Ex485/Em525; stronger effect = higher value;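 compounds tested at 10 µM final in the well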"}
{"smiles": "COc1ccc(-c2noc(-c3cccc(OC)c3OC)n2)cc1OC", "inhibition": "-12.3%"}
{"smiles": "COc1ccc(-c2nnn(CC(=O)N(CCO)C(C(=O)NC3CCCC3)c3ccc(F)cc3)n2)cc1", "note": "(configuration not stated)", "inhibition": "-0.846%"}
{"smiles": "COCCNC(=O)CSc1nc2c(n1-c1ccccc1)CCCC2", "inhibition": "-0.327%"}
{"smiles": "Cc1ccc(-c2csc3nnc(SCC(=O)NCc4ccco4)n23)cc1", "inhibition": "-17.7%"}
{"smiles": "O=S(=O)(c1cccc(-c2nnc(SC(F)F)n2-c2ccccc2)c1)N1CCCCC1", "inhibition": "10.3%"}
{"smiles": "NC(=O)CSC1=Nc2ccccc2C2=NC(CCC(=O)NCc3ccc(F)cc3)C(=O)N12", "note": "(configuration not stated)", "inhibition": "-3.7%"}
{"smiles": "CC1CCCCC1NC(=O)CSc1nnc(N)s1", "note": "(configuration not stated)", "inhibition": "-11.7%"}
{"smiles": "Cc1nn(Cc2ccc(Cl)c(Cl)c2)c(C)c1NC(=O)c1cc(C2CC2)on1", "inhibition": "-9.41%"}
{"smiles": "O=S(=O)(/C=C/c1ccccc1)NCCc1ccccn1", "inhibition": "102% (active)"}
{"smiles": "CCOc1ccc(C(=O)Nc2cc(OC)ccc2OC)cc1", "inhibition": "-1.04%"}
{"smiles": "c1ccc(CSc2nnc(-c3ccco3)n2Cc2ccccc2)cc1", "inhibition": "-11.9%"}
{"smiles": "Cc1noc(C)c1C(=O)NC(C)c1ccc2c(c1)OCO2", "note": "(configuration not stated)", "inhibition": "-2.76%"}
{"smiles": "CCCOc1ccc(CN(CCO)CCO)cc1C(=O)OC", "inhibition": "1.99%"}
{"smiles": "Cc1ccc(S(=O)(=O)N2C3C=CC(C3)C2C(=O)O)cc1", "note": "(configuration not stated)", "inhibition": "-0.599%"}
{"smiles": "O=C(O)[C@@H]1CCCN1c1ncnc2sc3c(c12)CCC3", "inhibition": "1.46%"}
{"smiles": "O=c1c2ccccc2oc2nc3n(c(=O)c12)CCCS3", "inhibition": "-1.25%"}
{"smiles": "O=C(Nc1nc2cc3c(cc2s1)OCCO3)c1cccc(S(=O)(=O)N2CCOCC2)c1", "inhibition": "-3.84%"}
{"smiles": "O=C(C1CCN(c2nnc(-n3cccc3)s2)CC1)N1CCc2ccccc2C1", "inhibition": "-4.75%"}
{"smiles": "O=C(Cn1c(-c2ccc(Cl)cc2)noc1=O)N1CCN(c2ccccc2F)CC1", "inhibition": "-5.95%"}
{"smiles": "O=S(=O)(Nc1ccccc1N1CCOCC1)c1ccc(Cl)s1", "inhibition": "-16%"}
{"smiles": "CC1(C)CC(=O)C=C(NCCCNC2CCCCC2)C1", "inhibition": "-12.2%"}
{"smiles": "CC1=C(C)CC2C(=O)N(c3cccc4ccccc34)C(=O)C2C1", "note": "(configuration not stated)", "inhibition": "-7.9%"}
{"smiles": "COc1ccccc1Nc1ncnc2c1oc1ccccc12", "inhibition": "14.9%"}
{"smiles": "CCOC(=O)c1c(NC(=O)c2cccs2)sc(C)c1C", "inhibition": "-1.19%"}
{"smiles": "COc1ccc(S(=O)(=O)N(CCCN2CCCC2=O)Cc2cc3c(C)ccc(C)c3[nH]c2=O)cc1", "inhibition": "4.58%"}
{"smiles": "CCCc1nc(N)nc2c1C(=O)CC(C)(C)C2", "inhibition": "-1.09%"}
{"smiles": "Cc1cccc(OCc2nnc(SCc3nc4cc(C(F)(F)F)ccc4c(=O)[nH]3)o2)c1", "inhibition": "4.99%"}
